POLK inh – blocks human DNA polymerase kappa activity; purified Pol kappa, fluorescent DNA synthesis assay, 10 min; AID 588579; Q9UBT6; Potency, µM (doses to about 107 µM), for the others: top-dose activity, negative = inhibition, usual class: inhibitors; actives 0.53% (n = 400,000); also: % is scaled to controls: 0 for no effect and ±100 for the full control effect
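Readout: fluorescence, taken kinetically at 0 and 10 min. Conditions: 10 nM Pol kappa, 15 min RT compound preincubation, 50 nM substrate final. Controls: enzyme-free buffer wells.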
Pol iota inh – inhibitors of human DNA polymerase iota. Q9UNA4. Potency, µM (doses to about 115 µM), inactives show at the highest dose activity, negative = inhibition, actives largely listed as inhibitors. Pol iota fluorescent replication assay, 10 min. actives 1% (n = 390,000)
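Pol iota at 10 nM preincubated 15 min with compounds at room temperature; reaction started with fluorescent substrate, 50 nM final. Fluorescence read kinetically at 0 and 10 min; buffer-only wells as negative control.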
POLB inh – DNA polymerase beta (human) inhibition | P06746 | Pol beta primer extension/strand displacement, fluorescence kinetic | Potency, µM (top dose mostly 114 µM), inactives show top-dose activity change, negative = inhibition, hits mostly inhibitors | actives 1.3% (n = 340,000) | AID 485314; also: % is scaled to controls: 0 for no effect and ±100 for the full control effect
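Reaction started by 50 nM substrate onto compound-treated Pol beta (10 nM, 15 min preincubation, room temperature); plates read at 0 min and 10 min. Normalized concentration-effect data fitted by four-parameter Hill equation.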
WRN inhibitor – blocks human WRN helicase | WRN helicase unwinding, fluorescent forked duplex, kinetic | AID 651768 | actives 0.46% (n = 360,000) | Potency, µM (top dose mostly 114 µM), inactives show top-dose activity change, negative = inhibition, usual class: inhibitors | Q14191; also: % is scaled to controls: 0 for no effect and ±100 for the full control effect; nearly all actives have a fitted effect of over 55% in size
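WRN at 20 nM final was preincubated with compound for 15 min at room temperature; reaction started with 100 nM forked duplex oligonucleotide carrying fluorophore and quencher plus 2 mM ATP (final). Unwinding followed kinetically by red fluorescence (ex 525/em 598 nm).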
Pol eta inh – DNA polymerase eta (human) inhibition; recombinant Pol eta, fluorescent DNA replication assay; Q9Y253; actives 1.2% (n = 390,000); AID 588591; Potency, µM (highest dose often 114 µM), for inactives: at the top dose activity change, negative = inhibition, usual class: inhibitors; also: % is scaled to controls: 0 for no effect and ±100 for the full control effect
Target sequence (Q9Y253 whole entry, looked up): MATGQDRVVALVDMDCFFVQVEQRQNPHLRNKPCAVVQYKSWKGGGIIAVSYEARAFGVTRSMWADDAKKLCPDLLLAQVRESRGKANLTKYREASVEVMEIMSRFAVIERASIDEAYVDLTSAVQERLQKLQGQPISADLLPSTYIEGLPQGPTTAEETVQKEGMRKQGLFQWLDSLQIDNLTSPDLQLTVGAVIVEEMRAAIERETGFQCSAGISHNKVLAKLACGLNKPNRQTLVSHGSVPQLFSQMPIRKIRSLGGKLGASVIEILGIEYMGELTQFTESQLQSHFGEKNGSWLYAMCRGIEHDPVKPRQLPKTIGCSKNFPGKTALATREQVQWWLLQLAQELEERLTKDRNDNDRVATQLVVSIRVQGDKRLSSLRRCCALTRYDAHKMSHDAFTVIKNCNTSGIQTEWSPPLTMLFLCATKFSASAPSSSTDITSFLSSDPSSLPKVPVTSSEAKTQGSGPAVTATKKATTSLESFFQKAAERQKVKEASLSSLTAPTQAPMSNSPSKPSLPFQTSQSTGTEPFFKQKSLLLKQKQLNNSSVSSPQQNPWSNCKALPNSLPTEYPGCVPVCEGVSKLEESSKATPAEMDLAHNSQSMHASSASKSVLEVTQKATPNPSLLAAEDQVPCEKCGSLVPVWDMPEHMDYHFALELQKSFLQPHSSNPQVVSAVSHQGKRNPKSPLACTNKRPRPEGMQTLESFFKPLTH
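Pol eta at 10 nM preincubated with compounds 15 min at room temperature; reaction started with fluorescent substrate (50 nM final) and read kinetically at 0 and 10 min.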
FEN1 inh – inhibitors of human flap endonuclease 1. Potency, µM (top dose mostly 114 µM), without a hit: at the highest dose activity change, negative = inhibition, most hits filed as inhibitors. AID 588795. actives 0.35% (n = 390,000). P39748. Recombinant FEN1 flap cleavage, fluorescence, 15 min; also: % is scaled to controls: 0 for no effect and ±100 for the full control effect; nearly all actives have a fitted effect of over 65% in size
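Enzyme 10 nM, 15 min RT preincubation with compound; start with substrate 50 nM final; reads at 0 and 15 min; qHTS titration, four-parameter Hill fit.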
* marks the source's active call; other numbers are inactive results; ? = inconclusive; · = no result given; [ ] = another dose, or the depositor's remark. Hits are enriched below; roughly 2.4% of the tested compounds scored in any of these assays. Calls follow the shape of the dose curve; as a rule, active = well fitted curve in the direction sought with a large enough effect; inconclusive = small, poorly fitted or top-dose-only effect, or another doubt; inactive = no such curve, though single readings can be large; an effect the other way counts as inactive or inconclusive. Potency is read from the fitted curve at half-maximal effect.

SMILES | POLK inh | Pol iota inh | POLB inh | WRN inhibitor | Pol eta inh | FEN1 inh
O=Cc1ccc(O)cc1O | -19% | 22% | 11% | 2% | -13% | 3%
COc1cccc2cc(-c3csc(-c4ccc(Cl)cc4)n3)c(=O)oc12 | -9%[60.1 µM] | -9% | 8% | · | -7% | 17%
CCN(c1ccccc1)S(=O)(=O)c1ccc(Oc2ccc(-n3ccnc3)cc2)nc1 | -10% | 9% | 40µM* | -8% | 4% | -2%
CC1=NN(c2ccc(C(=O)OC(C)C)cc2)C(=O)/C1=C\C=C\c1ccco1 | -3% | -2% | 50µM* | -4% | ? | -9%
Cc1ccc(-c2cn(-c3cccc(Cl)c3)c(S(=O)(=O)CC(=O)Nc3cccc(C)c3)n2)cc1 | -5% | 71µM* | 13% | · | -2% | -6%
N#Cc1c(-c2ccccc2)cc(-c2ccco2)c(C#N)c1N | · | · | 40µM* | · | · | ·
Cc1nn(-c2ccccn2)c2c1C(=O)C(Br)CC2 (configuration not stated) | -3% | 133% | 10% | 56µM* | 7% | -5%
O=S(=O)(c1ccccc1)N1CCN(S(=O)(=O)c2ccccc2)CC1 | -35% | -40% | · | · | · | -49%
COC(=O)C1CCN(C(=O)COC(=O)CNS(=O)(=O)c2ccc(SC)c([N+](=O)[O-])c2)CC1 | -41% | 79µM* | · | -10%[11.6 µM] | ? | -10%
Cc1c(-c2ccc(Cl)cc2)oc(=O)c2c(N)n(-c3ccccc3)nc12 | -13% | -4% | 13µM* | -32% | ? | -9%
CC(=O)NN1C(=O)c2ccc(Oc3ccc([N+](=O)[O-])cc3)cc2C1=O | -15% | 69% | 17% | -18% | 1% | -4%
CC1(C)CC(=O)C2=C(C1)OC(N)=C(C#N)C2c1ccc[nH]1 (configuration not stated) | 79µM* | 28µM* | 20µM* | -13%[57.1 µM] | -15% | 8%
N#CC1=C(N)n2c(s/c(=C\c3ccco3)c2=O)=C(C#N)C1c1ccco1 (configuration not stated) | 22µM* | 7.9µM* | 7.1µM* | 40µM* | 3.2µM* | 45µM*
CSc1ccc(C(O)c2ncc(-c3cccc(F)c3)[nH]2)cc1 (configuration not stated) | · | · | · | 1% | · | ·
O=C(CCC(=O)N/N=C/c1ccco1)N/N=C/c1ccco1 | -4% | 121% | -11% | -13% | -14% | 2%
Cc1cc(=O)oc2cc(OCC(=O)NCc3ccco3)ccc12 | -8% | 22% | -17% | 1% | 11% | -5%
N#CCCN(Cc1ccccc1)C(=O)c1cccs1 | -2% | 50% | 0.16µM* | 2% | -21% | 12%
CCN(C(=O)COC(=O)c1cccnc1)c1cccc2ccccc12 | -8% | -12% | · | -9% | -3% | -17%
Cc1ccc(O)c(C2=Nc3ccccc3N=C(c3cccc(F)c3)C2)c1 | -40% | 89µM* | 30% | · | · | ?
Fc1ccc(Nc2nc(-c3ccncc3)cs2)cc1 | -19% | 86% | 10µM* | -7% | 5% | 1%
Cc1cc(C(=O)NNS(=O)(=O)c2cc(C(=O)O)ccc2Cl)c(C)n1-c1ccccc1 | ? | ? | · | -15% | 22µM* | 9%
CC[C@H](C)[C@H](NC(=O)[C@@H]1CCCN1C(=O)[C@H](Cc1cnc[nH]1)NC(=O)[C@H](CCCCNC(=O)[C@H](CCCN=C(N)N)NC(=O)OCc1ccccc1)NC(=O)[C@H](Cc1ccc(O)cc1)NC(=O)c1cccnc1)C(=O)O | 13%[60.1 µM] | · | · | · | · | ·
O=C1c2cccc3c([N+](=O)[O-])ccc(c23)C(=O)N1O | -1% | -13% | ? | -26% | 2.8µM* | 3.2µM*
COc1ccc(Cl)cc1NC(=O)C1Cc2ccccc2CN1S(C)(=O)=O (configuration not stated) | -35% | 56µM* | ? | 2%[11.6 µM] | ? | -7%
O=C(N/N=C\C=C\c1ccco1)c1cc(-c2ccc3ccccc3c2)n[nH]1 | 79µM* | 32µM* | 16µM* | -13%[11.6 µM] | 50µM* | ?
SMILES | POLK inh | Pol iota inh | POLB inh | WRN inhibitor | Pol eta inh | FEN1 inh
Cc1[nH][nH]c(=O)c1C(c1ccc(-c2ccc(F)cc2)o1)c1c(C)[nH][nH]c1=O | -9% | 7.1µM* | ? | 11% | -25% | 0%
CC(=O)N1CCN(/[N+]([O-])=N/Oc2ccc([N+](=O)[O-])cc2[N+](=O)[O-])CC1 | 6% | ? | · | · | · | 4%
CCN(Cc1cccc(S(=O)(=O)O)c1)c1ccc(C(=C2C=CC(=[N+](CC)Cc3cccc(S(=O)(=O)O)c3)C=C2)c2ccccc2S(=O)(=O)[O-])cc1 | 7.9µM* | ? | · | · | · | 32µM*
Cc1[nH]n(-c2ccccc2)c(=O)c1C(=O)c1ccccc1 | -7% | ? | -4% | -4% | ? | 3%
CC(C)c1onc(-c2c(Cl)cccc2Cl)c1COc1ccc(/C=C/c2cccc(C(=O)O)c2)c(Cl)c1 | 30µM* | · | · | · | · | ·
O=[N+]([O-])c1ccc2nc(-c3ccc(Cl)cc3)n(OCc3ccccc3)c2c1 | -4% | 17% | 20% | -16% | -11% | 8%
CCOC(=O)c1c(C)n(S(=O)(=O)c2ccc(C)cc2)c2ccc(NS(=O)(=O)c3ccc(C)cc3)cc12 | 3% | 30% | 6% | · | -19% | -22%
O=[N+]([O-])c1cccc2c[nH]nc12 | 13µM* | · | · | · | · | ·
CC(C)COC(=O)N(C)C[C@H]1OCc2cnnn2CCCC(=O)N([C@H](C)CO)C[C@@H]1C | · | · | · | -6% | -4% | ·
CC(=O)C1=CCC(c2ccc(Cl)c(Cl)c2)N(S(=O)(=O)c2ccc(C)cc2)C1 (configuration not stated) | · | · | · | -8% | · | ·
O=C(/C=C/c1c(F)cccc1Cl)N1CCOCC1 | 5% | 18% | 32µM* | 5% | -19% | 0%
O=C(COC(=O)c1ccc(F)cc1F)Nc1cccnc1Cl | 0% | 1% | · | -1% | -5% | 19%
COC(=O)CCC/C=C1/SCC(NC(=O)c2ccccc2)C1=O (configuration not stated) | -14% | 45µM* | 2% | -24% | ? | -8%
CCCCNC1=CC(=O)C(=O)c2ccccc21 | -11% | ? | 21% | 8% | ? | -8%
Cc1c(NC(=O)c2ccc(N3CCCC3)c([N+](=O)[O-])c2)cccc1-c1nc2ccccc2s1 | 1% | 79µM* | 2% | 1%[11.6 µM] | 7% | -7%
CC(=O)N1CCCc2ccc(NC(=O)c3ccc(OC(C)C)cc3)cc21 | -5%[60.1 µM] | 7% | 13% | · | 16% | -1%
COc1ccc(NC(=O)c2ccc(CN3C(=O)CCn4nc(C)cc43)cc2)c(OC)c1 | 9% | 30% | 21% | · | -14% | -1%
O=C(Nc1ccc(Cl)c([N+](=O)[O-])c1)c1cnccn1 | ? | ? | 40µM* | -32% | 22µM* | -11%

Bioassay records (PubChem BioAssay)
